Source: PubChem BioAssay AID652054 (National Center for Advancing Translational Sciences (NCATS), 2013)
Screen size: about 360,000 compounds; about 9,100 (2.5%) were called active. Another 4% or so got no clear call; they are omitted. Cut-off read from the data, not from the text of the source: active = max response below about -50%; inconclusive = no clear call, values can overlap the other calls; inactive = above that. For the sample, actives were picked, then their nearest neighbours and some compounds at random.

These compounds were tested against D(3) dopamine receptor (Homo sapiens) (UniProt P35462) (assay: qHTS of D3 Dopamine Receptor Antagonist: qHTS). Settings: D3R cells, DiscoveRx beta-arrestin luminescence, antagonist mode; stronger effect = lower value.
D(3) dopamine receptor (Homo sapiens), sequence (P35462 whole entry, looked up): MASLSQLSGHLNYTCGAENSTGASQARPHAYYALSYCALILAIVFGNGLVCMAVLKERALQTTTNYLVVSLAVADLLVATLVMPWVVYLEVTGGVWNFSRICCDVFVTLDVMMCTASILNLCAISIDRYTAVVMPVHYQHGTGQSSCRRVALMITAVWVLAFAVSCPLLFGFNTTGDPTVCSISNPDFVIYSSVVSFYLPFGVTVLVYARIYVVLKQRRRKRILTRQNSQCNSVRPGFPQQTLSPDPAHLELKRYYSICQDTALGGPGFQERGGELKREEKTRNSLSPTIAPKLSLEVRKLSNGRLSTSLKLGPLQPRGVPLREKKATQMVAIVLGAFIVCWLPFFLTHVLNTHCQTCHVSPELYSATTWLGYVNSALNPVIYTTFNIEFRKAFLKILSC
Method in brief: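 Cells expressing the human receptor were seeded at 1500 cells/well, incubated overnight at 37 degrees C in 5% CO2, then exposed to library compounds with dopamine controls for 90 minutes at 37 degrees C before luminescent detection.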
% is set by controls: 0 for no effect and ±100 for the full control effect.

Row | SMILES | max response, negative = inhibition
1 | Cc1cc(OC(C)C(=O)NC2CC(C)(C)NC(C)(C)C2)c2c(C)cc(=O)oc2c1 (stereo not given) | 7.98% (inactive)
2 | CC=CCn1c(SCCCc2ccccc2)nc2c1c(=O)[nH]c(=O)n2C | 41.3% (inactive)
3 | O=C(C=CC(=O)Nc1ccc(F)cc1F)Nc1ccc(F)cc1F | 4.55% (inactive)
4 | CCOC(=O)c1ccn(S(=O)(=O)c2ccc(C)cc2)c1-c1ccccc1 | -20.6% (inactive)
5 | Nc1cc(OC(=O)c2ccccc2Br)nn1S(=O)(=O)c1ccccc1 | -73.2% (active)
6 | O=C(CN1C(=O)c2cccc3cccc1c23)Nc1ccccc1 | 5.41% (inactive)
7 | O=C1C2CCCN2C(=O)N1CCCCN1CCN(c2cccc(C(F)(F)F)c2)CC1 (stereo not given) | -115% (active)
8 | CC1(C(=O)NS(=O)(=O)c2ccc3ccccc3c2)CCN1C(=O)C1(c2ccc(Cl)cc2)CCC1 (stereo not given) | -21.3% (inactive)
9 | COC(=O)C[C@H]1C[C@@H]2c3cc(NC(=O)Nc4ccccc4)ccc3O[C@@H]2[C@@H](CO)O1 | 17.9% (inactive)
10 | COc1ccc(C(CNC(=O)CSc2ccccc2)N2CCOCC2)cc1 (stereo not given) | 19.6% (inactive)
11 | CCOC(=O)[C@]12CCCC=C1N(CCC1=CCCCC1)C(=O)[C@H](CC(=O)NCCCOC)C2 | 7.2% (inactive)
12 | CCC(=O)c1ccc(OCC(=O)N(CC)CC2COc3ccccc3O2)cc1 (stereo not given) | 10.7% (inactive)
13 | COc1ccc(-c2cnc3c(c2)C(=O)N([C@H](C)CO)C[C@@H](C)[C@H](CN(C)Cc2ccccc2)O3)cc1 | 14.3% (inactive)
14 | CCCCN(Cc1ccccc1)C(=O)C1CCN(Cc2sccc2C)CC1 | -66.6% (active)
15 | Cc1ccc(S(=O)(=O)N2CCC(=O)N([C@H](COCc3ccccc3)C(C)C)CC2)cc1 | 8.56% (inactive)
16 | CC(=O)Nc1ccc(N2C(=O)C3C4C=CC(CC4)C3C2=O)cc1 (stereo not given) | 3.35% (inactive)
17 | O=S(=O)(c1ccc(Br)cc1)c1nc(-c2ccccc2)oc1N1CCOCC1 | -1.47% (inactive)
18 | Cc1c(C(=O)Nc2ccccc2Cl)oc2ccc(S(=O)(=O)N3CCC4(CC3)OCCO4)cc12 | 22.3% (inactive)
19 | COc1ccc2cc(C3=CC(=O)C[C@H](c4ccc5c(c4)OCO5)C3)ccc2c1 | 6.05% (inactive)
20 | O=C(NCCc1ccccc1)/C(=C\c1ccc([N+](=O)[O-])cc1)NC(=O)c1ccccc1 | 9% (inactive)
21 | COc1cccc(/C=C2\SC(=S)N(CCCC(=O)N3CCOCC3)C2=O)c1 | -20.9% (inactive)
22 | Nc1ccccc1-c1nc2ccncc2[nH]1 | -1.55% (inactive)
23 | NC1=CC(=O)C(=O)c2cccnc21 | -69.1% (active)
24 | CC(C(=O)O)n1cnc2sc3c(c2c1=O)CCCC3 (stereo not given) | 20% (inactive)
25 | COc1cccc(CNC(=O)[C@@H]2CCCN2C(=O)[C@@H]2CCCN2C(=O)c2ccccc2)c1 | -10.4% (inactive)
26 | Cc1ccc(SC(CC(=O)c2ccc(C(C)(C)C)cc2)C(=O)O)cc1 (stereo not given) | -80.7% (active)
27 | COc1ccc2c(-c3ccccc3)cc(SCC(=O)N(C)C3CCS(=O)(=O)C3)nc2c1 (stereo not given) | 0.687% (inactive)
28 | COc1ccc(C(=O)NNC(=O)c2cnccn2)cc1[N+](=O)[O-] | -63.8% (active)

Row | SMILES | max response, negative = inhibition
29 | O=C(CCl)Nc1cccc(CP(=O)(c2ccccc2)c2ccccc2)c1 | -12.5% (inactive)
30 | CC1CCCCC1NC(=O)/C(C#N)=C/C=C/c1ccccc1[N+](=O)[O-] (stereo not given) | -12.8% (inactive)
31 | Cc1ccc(N2C(=O)CC(NCc3ccc4c(c3)OCO4)C2=O)cc1Cl (stereo not given) | -53.6% (active)
32 | CCc1ccc(NC(=O)N2CCc3ccccc3C2)cc1 | -11% (inactive)
33 | O=S1(=O)CC(N2CCN(Cc3ccccc3F)CC2)CN1Cc1cn(Cc2cccc(C(F)(F)F)c2)nn1 (stereo not given) | 1.97% (inactive)
34 | Cc1ccc(NC(=O)N2CCC(O)(c3cccnc3)CC2)cc1 | 1.47% (inactive)
35 | CC1CCc2[nH]c3ccc(C(=O)N(C)CC(=O)Nc4cccc(F)c4)cc3c2C1 (stereo not given) | 3.28% (inactive)
36 | Cc1ccc2c(c1)C1CN(C)CCC1N2S(=O)(=O)c1ccc(Oc2ccc([N+](=O)[O-])cc2)cc1 (stereo not given) | -68.7% (active)
37 | CC1(C(=O)Nc2cccc3cccnc23)CCN1C(=O)CCC1CCCC1 (stereo not given) | 0% (inactive)
38 | O=C(CN1CCc2cc3c(cc2C1)OCCCO3)Nc1ccccc1 | -19.3% (inactive)
39 | CCOc1ccc(NC(=O)N2CC=C(n3c(=O)[nH]c4ccccc43)CC2)cc1 | -51.2% (active)
40 | CC(=O)N/C(=C\c1ccccc1)C(=O)OC(C)C(=O)N(C)c1ccccc1 (stereo not given) | -13.3% (inactive)
41 | CC1Cc2[nH][nH]c(=O)c2C(C2CC2)O1 (stereo not given) | 2.81% (inactive)
42 | CCc1c(-c2ccc(F)cc2)ncn1Cc1cccc(-c2ccccc2)c1 | -10.3% (inactive)
43 | CCN1CCN(C(=O)c2ccccc2N(C)S(=O)(=O)c2ccc(C)cc2)CC1 | -77.3% (active)
44 | CCOCCC(=O)Nc1ccc2c(c1)c(=O)n(C)n2-c1ccc2ccccc2c1 | -26.6% (inactive)
45 | CN(C)CCNC(=O)c1cccc(-c2cnc3c(NC=O)cc(-c4cccc(C(F)(F)F)c4)cn23)c1 | 0% (inactive)
46 | O=C(CN1CCN(S(=O)(=O)c2ccc(Br)cc2)CC1)Nc1ccccc1C(=O)c1ccccc1 | -71.6% (active)
47 | O=C(c1cccs1)N1C[C@H](n2cc(C3CC3)nn2)[C@@H](O)C[C@@H]1c1ccccc1 | -2.86% (inactive)
48 | Cc1ccc2sc(N(CCN(C)C)C(=O)/C=C/c3cccs3)nc2c1C | -69.2% (active)
49 | Cc1ccc(S(=O)(=O)N(CCc2ccccc2)c2ccc3c(c2)C2CC3CCN2C(=O)OCc2ccccc2)cc1 (stereo not given) | 0% (inactive)
50 | O=C(NCc1nnnn1-c1ccc(Cl)cc1)c1ccc([N+](=O)[O-])o1 | 10.2% (inactive)
51 | CN1OC[C@@H]2CN(C(=O)c3cccc4ccccc34)[C@H](c3ccc(N4CCCCC4)cc3)C[C@@H]21 | 0.382% (inactive)
52 | CC1(Cc2cccc(C#N)c2)C(=O)Nc2ccc(-c3cccc(C(F)(F)F)c3)cc21 (stereo not given) | 19.7% (inactive)
53 | O=C(/C=C/[C@H]1O[C@@H](n2ccc(=O)[nH]c2=O)[C@H](O)[C@@H]1O)NCc1ccccn1 | 9.97% (inactive)
54 | S=C(NCCCc1ccccc1)Nc1ccc(Br)cc1 | 11.9% (inactive)
55 | C[C@@H]1CN([C@@H](C)CO)C(=O)CCCn2cc(nn2)CO[C@H]1CN(C)S(=O)(=O)c1ccc(-n2cccn2)cc1 | -5.35% (inactive)
